Where “and” joins values, the source holds several entries; their conditions need not be identical. Equal entries are not always repeated. Inconclusive results are not listed. A call without a number means that no potency is given here. Calls of active or inactive are those of the source. Calls follow the shape of the dose curve; as a rule, active = well fitted cell-killing curve with a large enough effect in the repeat runs; inconclusive = weak or mixed curves, or effect the other way; inactive = flat fitted curve, though single readings scatter.

The record followed here is PubChem BioAssay (Tox21).
Potency is read from the fitted curve at half-maximal effect.

The assay in a line: Caspase-3/7 induction in HepG2 cells by small molecules, qHTS cell viability counter screen (AID 1346981). Also: nearly all actives have a fitted effect of over 30% in size. Conditions: CellTiter-Fluor fluorescence, 17 h; series mostly up to 92.4 µM. An excerpt:
U.S. Tox21 Program National Center for Advancing Translational Sciences [NCATS] NIH Chemical Genomics Center [NCGC] U.S. Environmental Protection Agency [EPA] National Institutes of Environmental Health Sciences [NIEHS] National Toxicology Program [NTP] U.S. Food and Drug Administration [FDA] Tox21 Assay Overview: Apoptosis is a process of programmed cell death and plays a central role in the development of multicellular organisms. It is a highly regulated process and induces cell death by activating caspases, which are the members of cysteine aspartic acid-specific protease (caspase) family. Caspases involved in apoptosis are classified by their mechanism of action as initiator caspases (caspase-2, -8, -9 and -10) and executioner caspases (caspase-3, -6, and -7). Inhibition of apoptosis results in number of cancers, autoimmune diseases, inflammatory diseases and viral infection. To identify small molecule compounds that induce apoptosis, a homogeneous, luminescent Caspase-Glo 3/7 assay was used. Wild type HepG2 cells were used to screen Tox21 libraries for identifying caspase-3/7 activity inducers. Also cytotoxicity of the compounds was tested in parallel by measuring the cell viability using CellTiter-Fluor assay system in the same wells.
Tox21 Assay Protocol Summary: HepG2 cells were dispensed at 2,000 per well in 5uL of culture medium into white solid bottom 1536-well plates (Corning Life Sciences, Corning, NY) using a Multidrop Combi (Thermo Scientific, Waltham, MA) dispenser. The assay plates were incubated at 37 C and 5% CO2 for 5hr, and then 23nL of compounds dissolved in DMSO and positive control were transferred using a Pintool station ([…], San Diego, CA). The assay plates were incubated at 37C and 5% CO2 for 17hr. For cytotoxicity read, after 16hr incubation at 37C, 1uL CellTiter-Fluor reagent (Promega Corporation, Madison, WI) was added to each well of the assay plates using Flying Reagent Dispenser (FRD, Aurora Discovery, San Diego, CA). After 1hr incubation at 37C and 5% CO2, the fluorescence signal was quantified using a ViewLux plate reader (PerkinElmer, Shelton, CT).
Turning to `CCC(C)Br` (stereo not given), the Potency result was “inactive”.

With `CNC(=O)Oc1cc(C)cc(C(C)C)c1`, the Potency entry is “inactive”.

Consider `O=C(NC(=O)c1ccccc1Cl)Nc1ccc(OC(F)(F)F)cc1`, for which the Potency result is “inactive”.

Consider `CC(C)N(C(=O)SC/C(Cl)=C/Cl)C(C)C`, for which the Potency result was “inactive”.

For the compound `CN(C)c1ccc(N)cc1`, the Potency was 47.4 µM (active).

On to `C=CC(=C)C`, for which the Potency entry is “inactive”.

With `O.O.O.O.O.O.O=S(=O)([O-])[O-].[Ni+2]`, the Potency entry was “inactive”.

For the compound `O.O.O.O=C([O-])[C@H]([O-])[C@@H]([O-])C(=O)[O-].O=C([O-])[C@H]([O-])[C@@H]([O-])C(=O)[O-].[K+].[K+].[Sb+3].[Sb+3]`, the Potency entry was “inactive”.

As to `[Cl-].[Cl-].[Cl-].[Yb+3]`, the Potency result was “inactive”.

With `CC(Cc1ccc(OCC(=O)O)cc1)NCC(O)c1csc(C(F)(F)F)n1` (stereo not given), the Potency entry is “inactive”.

As to `CC(O)C(=O)[O][Hg][c]1ccccc1` (stereo not given), the Potency is 4.86 µM (active).

For the compound `CCOC(=O)Cc1ccccc1`, the Potency result was “inactive”.

Turning to `CCC(OC(C)=O)C(CC(C)NC)(c1ccccc1)c1ccccc1` (stereo not given), the Potency was 69.2 µM (active).

On to `O=[N+]([O-])C(Br)Br`, for which the Potency result was “inactive”.

In the case of `CC1CN1` (stereo not given), the Potency result was “inactive”.

`CN(C)C(=S)SSC(=S)N(C)C`: the Potency is 26.9 µM (active) and 19.3 µM (active) and 15 µM (active).

As for `[C-]1=CC=CC1.[Cl][Zr+2][Cl].c1cc[cH-]c1`, the Potency result is “inactive”.

Take `CCCCC(CC)COC(=O)OOC(C)(C)C` (stereo not given): the Potency result was “inactive”.

For `CO/N=C(/C1=NOCCO1)c1ccccc1Oc1ncnc(Oc2ccccc2Cl)c1F`, the Potency was 30.6 µM (active).

In the case of `CC(C)C(Nc1ccc(C(F)(F)F)cc1Cl)C(=O)OC(C#N)c1cccc(Oc2ccccc2)c1` (stereo not given), the Potency result was “inactive”.

For `c1ccc2nc(N3CCNCC3)ccc2c1`, the Potency result is “inactive”.

As to `COc1cnc(OC)n2nc(NS(=O)(=O)c3c(OCC(F)F)cccc3C(F)(F)F)nc12`, the Potency result was “inactive”.

For the compound `CCOP(=O)(OCC)Oc1cc(C)nc(C(C)C)n1`, the Potency entry is “inactive”.

Take `ClC1(Cl)C2(Cl)C3(Cl)C4(Cl)C(Cl)(Cl)C5(Cl)C3(Cl)C1(Cl)C5(Cl)C24Cl` (stereo not given): the Potency entry is “inactive”.

Regarding `CC[N+]1(CC)CCC(OC(=O)C(O)(c2ccccc2)c2ccccc2)C1` (stereo not given), the Potency entry is “inactive”.

Regarding `Cc1ccn2nc(S(=O)(=O)Nc3c(F)cccc3F)nc2n1`, the Potency result was “inactive”.

For the compound `CCO/N=C(\CC)C1=C(O)CC(c2c(C)cc(C)cc2C)CC1=O` (stereo not given), the Potency entry is “inactive”.

On to `[O-][Cl+3]([O-])([O-])O`, for which the Potency entry was “inactive”.

For the compound `CCN(CC)C(=O)N[C@@H]1C=C2c3cccc4[nH]cc(c34)C[C@@H]2N(C)C1`, the Potency entry is “inactive”.

On to `Cc1cnc2c(C(=O)O)c(Cl)ccc2c1`, for which the Potency result is “inactive”.

`Oc1ccc(Cl)c(Cl)c1`: the Potency entry was “inactive”.

As to `CSC(=O)c1c(C(F)F)nc(C(F)(F)F)c(C(=O)SC)c1CC(C)C`, the Potency entry is “inactive”.

For `C#CCO`, the Potency entry is “inactive”.

As to `O=P(Cl)(Cl)Cl`, the Potency result is “inactive”.

With `CC1(C)C(C=C(Cl)Cl)C1C(=O)OC(C#N)c1ccc(F)c(Oc2ccccc2)c1` (stereo not given), the Potency result was “inactive”.

As for `CCOC(=O)CCN(SN(C)C(=O)Oc1cccc2c1OC(C)(C)C2)C(C)C`, the Potency result is “inactive”.

Consider `O=[N+]([O-])c1ccccc1-c1ccccc1`, for which the Potency entry was “inactive”.

Consider `N#Cc1sc2c(=O)c3ccccc3c(=O)c=2sc1C#N`, for which the Potency was 21.7 µM (active).

`C=CC(=O)[O][Sn]([CH2]CCC)([CH2]CCC)[CH2]CCC`: the Potency is 3.86 µM (active).

On to `[Cl-].[Cl-].[Sn+2]`, for which the Potency result was “inactive”.
